# Reference: PubChem BioAssay (EPA / NIEHS)
# Where “and” joins values, the source holds several entries; their conditions need not be identical. Equal values may be shown once. A structure can be active in one record and inactive in another. Calls of active or inactive are those of the source. How the source made its calls: active means hit-call score of the fitted dose curve at least 0.9, where 1 is the maximum; inactive means score below 0.9.
# Key:
# [1] = ATG_PPRE_CIS: Attagene CIS-FACTORIAL HepG2 Assay for human Peroxisome Proliferator-activated Response Element (PPRE) (AID 2282958); details: HepG2 PPRE cis-element reporter, Attagene transcription factor profiling; actives raise or lower the signal
# Method in brief: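 HepG2, transient MRTU transfection (cis promoter elements, endogenous TFs). 24 h dosing. RNA → oligo(dT) RT → PCR → 6-FAM primer extension → HpaI digest → CE. Bidirectional fit vs DMSO.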
# [2] = ATG_RORE_CIS: Attagene CIS-FACTORIAL HepG2 Assay for human RAR-related Orphan Receptor Element (RORE) (AID 2282959); details: HepG2 Attagene cis-factorial RORE reporter, mRNA; actives raise or lower the signal
# Method in brief: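 Transient MRTU transfection of human HepG2 liver cells (FuGene 6); 24 h compound exposure; TriZol RNA, oligo(dT) RT, PCR, FAM labeling, HpaI cut, CE fragment analysis. DMSO = negative control/baseline.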
# [3] = ATG_Sox_CIS: Attagene CIS-FACTORIAL HepG2 Assay for human SRY-box transcription factor (SOX) (AID 2282960); details: HepG2 Attagene cis-factorial SOX reporter, mRNA; actives raise or lower the signal
# Method in brief: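 Endogenous factor activity in human liver HepG2 cells carrying transfected cis-regulated reporter units. RNA taken 24 h post-dose, reverse-transcribed, PCR-amplified and sized by capillary electrophoresis. Gain or loss of signal fitted relative to DMSO.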
# [4] = molecular target: Transcription factor Sp1 (Homo sapiens) (UniProt P08047); test: ATG_Sp1_CIS: Attagene CIS-FACTORIAL HepG2 Assay for human Specificity Protein 1 (Sp1) (AID 2282961); details: HepG2 Sp1 cis-reporter transcription, actives raise or lower the signal
# Transcription factor Sp1 (Homo sapiens), sequence (P08047 whole entry, looked up): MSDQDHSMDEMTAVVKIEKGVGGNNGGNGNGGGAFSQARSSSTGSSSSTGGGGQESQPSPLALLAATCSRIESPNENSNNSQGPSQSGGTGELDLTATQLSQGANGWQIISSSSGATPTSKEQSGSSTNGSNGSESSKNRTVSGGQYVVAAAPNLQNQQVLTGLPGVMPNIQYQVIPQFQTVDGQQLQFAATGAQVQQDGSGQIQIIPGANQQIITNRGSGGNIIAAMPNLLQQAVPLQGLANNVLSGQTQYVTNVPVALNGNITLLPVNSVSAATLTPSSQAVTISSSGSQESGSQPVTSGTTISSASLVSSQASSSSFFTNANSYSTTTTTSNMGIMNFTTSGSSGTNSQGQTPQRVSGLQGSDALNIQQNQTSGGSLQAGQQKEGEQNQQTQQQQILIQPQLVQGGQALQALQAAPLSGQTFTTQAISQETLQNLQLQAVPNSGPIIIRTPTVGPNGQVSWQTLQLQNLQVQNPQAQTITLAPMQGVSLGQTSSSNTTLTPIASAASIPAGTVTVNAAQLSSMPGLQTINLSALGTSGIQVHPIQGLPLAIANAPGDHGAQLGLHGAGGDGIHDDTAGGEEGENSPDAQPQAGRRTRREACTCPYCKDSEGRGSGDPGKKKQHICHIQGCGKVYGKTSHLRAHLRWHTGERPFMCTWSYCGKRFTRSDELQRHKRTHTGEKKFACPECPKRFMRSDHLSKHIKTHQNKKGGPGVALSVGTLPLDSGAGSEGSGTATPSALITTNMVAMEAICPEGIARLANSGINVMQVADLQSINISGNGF
# Method in brief: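 Transient MRTU-transfected HepG2, 24 h compound exposure. Total RNA → oligo(dT) RT → PCR of reporter → 6-FAM primer extension → HpaI digest → CE. Endpoint fitted both directions vs DMSO.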
# [5] = ATG_SREBP_CIS: Attagene CIS-FACTORIAL HepG2 Assay for human Sterol Regulatory Element Binding (SREBP) (AID 2282962); details: HepG2 Attagene cis-factorial SREBP reporter, mRNA; actives raise or lower the signal
# Method in brief: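 In this cis-format assay, HepG2 liver cells express reporters controlled by promoter elements responsive to native transcription factors. Exposure lasts 24 h; reporter mRNA fluorescence from capillary electrophoresis gives the signal, fitted bidirectionally against DMSO.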
# [6] = molecular target: Signal transducer and activator of transcription 3 (Homo sapiens) (UniProt P40763); test: ATG_STAT3_CIS: Attagene CIS-FACTORIAL HepG2 Assay for human Signal Transducer and Activator of Transcription 3 (STAT3) (AID 2282963); details: HepG2, Attagene cis-factorial STAT3 reporter transcription; actives raise or lower the signal
# Signal transducer and activator of transcription 3 (Homo sapiens), sequence (P40763 whole entry, looked up): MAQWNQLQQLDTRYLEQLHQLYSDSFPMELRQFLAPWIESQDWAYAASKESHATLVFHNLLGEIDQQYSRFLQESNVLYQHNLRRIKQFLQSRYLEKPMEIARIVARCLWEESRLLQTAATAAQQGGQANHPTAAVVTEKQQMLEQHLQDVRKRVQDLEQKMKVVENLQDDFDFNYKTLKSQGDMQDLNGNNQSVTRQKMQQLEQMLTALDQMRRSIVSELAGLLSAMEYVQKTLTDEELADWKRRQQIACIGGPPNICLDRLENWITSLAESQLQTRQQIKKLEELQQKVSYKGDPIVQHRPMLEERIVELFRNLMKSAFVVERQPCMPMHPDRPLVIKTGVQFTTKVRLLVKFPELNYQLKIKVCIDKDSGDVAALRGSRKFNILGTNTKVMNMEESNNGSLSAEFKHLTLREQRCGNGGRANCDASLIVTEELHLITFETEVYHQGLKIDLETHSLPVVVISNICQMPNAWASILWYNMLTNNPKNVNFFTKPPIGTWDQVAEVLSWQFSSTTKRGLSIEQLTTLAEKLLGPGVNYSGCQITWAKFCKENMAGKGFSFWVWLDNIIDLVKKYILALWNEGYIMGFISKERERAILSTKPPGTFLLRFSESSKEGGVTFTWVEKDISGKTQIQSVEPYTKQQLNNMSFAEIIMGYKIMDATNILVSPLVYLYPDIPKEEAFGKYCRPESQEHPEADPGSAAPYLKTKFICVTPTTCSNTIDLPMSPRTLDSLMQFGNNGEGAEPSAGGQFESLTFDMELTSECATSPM
# Method in brief: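 Uses human liver HepG2 transiently carrying cis-regulated reporter transcription units. Following 24 h dosing, reporter mRNA induction was detected by RT-PCR and capillary electrophoresis, analysed bidirectionally versus DMSO.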
# [7] = ATG_TA_CIS: Attagene CIS-FACTORIAL HepG2 Assay for human TA Basal Promoter (AID 2282964); details: HepG2 Attagene CIS-factorial TA basal promoter reporter; actives raise or lower the signal
# Method in brief: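 Fluorescence from labelled RT-PCR reporter fragments, separated by capillary electrophoresis, gives the signal. Cells: HepG2 transiently carrying multiple reporter units, 24 h chemical dosing. Gain or loss relative to DMSO.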
# [8] = ATG_TCF_b_cat_CIS: Attagene CIS-FACTORIAL HepG2 Assay for human T-Cell-Factor with beta-catenin (TCF/b-cat) (AID 2282965); details: HepG2 TCF/beta-catenin cis-reporter transcription, actives raise or lower the signal
# Method in brief: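 HepG2 cells transiently transfected with multiple cis-promoter-regulated reporter transcription units, so endogenous transcription factor activity is measured. Reporter mRNA read 24 hours after dosing by RT-PCR, fluorescent labelling and capillary electrophoresis; bidirectional fitting against DMSO.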
# [9] = ATG_TAL_CIS: Attagene CIS-FACTORIAL HepG2 Assay for human TAL Basal Promoter (AID 2282966); details: HepG2 Attagene cis-factorial TAL promoter reporter; actives raise or lower the signal;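 further: background control endpoint measuring basal TAL promoter reporter mRNA not a specific factor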
# Method in brief: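 Basal-promoter background-control endpoint from a multiplexed HepG2 reporter panel. Cells were exposed 24 h, then reporter mRNA was read by RT-PCR/CE fluorescence and fitted in both directions relative to DMSO.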
Structure (SMILES),outcome [1],outcome [2],outcome [3],outcome [4],outcome [5],outcome [6],outcome [7],outcome [8],outcome [9],AC50 [1],AC50 [2],AC50 [3],AC50 [8]
C[C@]12CC[C@@H]3c4ccc(O)cc4C[C@@H](CCCCCCCCCS(=O)CCCC(F)(F)C(F)(F)F)[C@H]3[C@@H]1CC[C@@H]2O (some centres undefined),inactive,inactive,inactive,inactive,inactive,inactive,inactive,inactive,inactive,–,–,–,–
CCCCC(CC)CN1C(=O)C2C3C=CC(C3)C2C1=O (centres undefined),–,–,inactive,inactive,inactive,inactive,inactive,inactive,inactive,50 µM (active),34 µM (active),–,–
C#CCOC(=O)[C@@H](C)Oc1ccc(Oc2ncc(Cl)cc2F)cc1,–,inactive,inactive,inactive,inactive,inactive,inactive,inactive,inactive,18 µM (active),–,–,–
CCOC(=O)[C@H](C)Oc1ccc(Oc2nc3ccc(Cl)cc3o2)cc1,–,–,inactive,inactive,inactive,inactive,inactive,inactive,inactive,50 µM (active),–,–,–
COc1c(Cl)ccc(Cl)c1C(=O)O,inactive,inactive,inactive,inactive,inactive,inactive,inactive,inactive,inactive,–,–,–,–
CCCN(CCC)C(=O)SCC,–,inactive,inactive,inactive,inactive,inactive,inactive,inactive,inactive,–,–,–,–
CCCCOC(=O)[C@@H](C)Oc1ccc(Oc2ccc(C(F)(F)F)cn2)cc1,inactive,inactive,inactive,inactive,inactive,inactive,inactive,inactive,inactive,–,–,–,–
CSC(=O)c1cccc2nnsc12,inactive,inactive,inactive,inactive,inactive,inactive,inactive,inactive,inactive,–,–,–,–
Oc1ccc(C(c2ccc(O)cc2)C(Cl)(Cl)Cl)cc1,–,inactive,inactive,inactive,inactive,inactive,inactive,inactive,inactive,–,–,–,–
CCCCOC(=O)C(C)Oc1ccc(Oc2ccc(C(F)(F)F)cn2)cc1 (centres undefined),–,inactive,inactive,inactive,inactive,inactive,inactive,inactive,inactive,50 µM (active),–,–,–
COC(=O)c1ccccc1S(=O)(=O)NC(=O)Nc1nc(OC(F)F)cc(OC(F)F)n1,inactive,inactive,inactive,inactive,inactive,inactive,inactive,inactive,inactive,–,–,–,–
COC(=O)CSc1cc(N=c2sc(=O)n3n2CCCC3)c(F)cc1Cl,–,inactive,inactive,inactive,inactive,inactive,inactive,inactive,inactive,10.4 µM (active),–,–,–
CC(C)(C)[C@@H](O)[C@@H](Cc1ccc(Cl)cc1)n1cncn1,inactive,inactive,inactive,inactive,inactive,inactive,inactive,inactive,inactive,–,–,–,–
CCCCOCCOCCOCc1cc2c(cc1CCC)OCO2,inactive,inactive,inactive,inactive,inactive,inactive,inactive,inactive,inactive,–,–,–,–
CC1(C)C(C=C(Cl)Cl)C1C(=O)OCc1cccc(Oc2ccccc2)c1 (centres undefined),–,inactive,inactive,inactive,inactive,inactive,inactive,inactive,inactive,–,–,–,–
O=C(O)C1(C(=O)Nc2ccc(Cl)cc2Cl)CC1,–,inactive,inactive,inactive,inactive,inactive,inactive,inactive,inactive,13.7 µM (active),–,–,–
CCOC(=O)C(C)Oc1ccc(Oc2cnc3cc(Cl)ccc3n2)cc1 (centres undefined),inactive,inactive,inactive,inactive,inactive,inactive,inactive,inactive,inactive,–,–,–,–
CCOC(=O)C(C)Oc1ccc(Oc2nc3ccc(Cl)cc3o2)cc1 (centres undefined),inactive,–,inactive,inactive,inactive,inactive,inactive,inactive,inactive,–,–,–,–
S=C(S)NCCNC(=S)S.[Mn+2].[S-]C([S-])=NCCN=C([S-])[S-].[Zn+2],–,inactive,inactive,inactive,inactive,inactive,inactive,inactive,inactive,–,19.6 µM (active),16.5 µM (active) and 23 µM (active) and 22.3 µM (active),20 µM (active) and 27.8 µM (active) and 26.9 µM (active)
CCN(CC)C(=O)c1cccc(C)c1,inactive,inactive,inactive,inactive,inactive,inactive,inactive,inactive,inactive,–,–,–,–
COC(=O)c1ccc(I)cc1S(=O)(=O)NC(=O)Nc1nc(C)nc(OC)n1,–,inactive,inactive,inactive,inactive,inactive,inactive,inactive,inactive,–,–,–,–
CCCCC(CC)COC(=O)c1ccccc1C(=O)O (centres undefined),–,inactive,inactive,inactive,inactive,inactive,inactive,inactive,inactive,–,–,–,–
COC(=O)c1ccccc1C(=O)O,inactive,inactive,inactive,inactive,inactive,inactive,inactive,inactive,inactive,–,–,–,–
CCSC(=O)N(CC(C)C)CC(C)C,inactive,inactive,inactive,inactive,inactive,inactive,inactive,inactive,inactive,–,–,–,–
S=C([S-])NCCNC(=S)[S-].[Mn+2],–,inactive,inactive,inactive,inactive,inactive,inactive,inactive,inactive,–,–,–,–
